Laboratory results from PubChem BioAssay (NCI).
About 83,000 compounds went through this panel and 20% of them were active in at least one assay; those are over-represented in the sample as a whole.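 96-well plates, one dose, 48 hours. Percent growth reported; active if below 10.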 A number with no mark means an inactive call. The source made the active and inactive calls.

Key:
Test in all cases: NCI-60 one-dose screen, 48 h (100 = growth as untreated, 0 = no growth, -100 = all killed)
Settings in all cases: 10 µM unless noted
T-47D breast = system: T-47D breast
BT-549 breast = system: BT-549 breast
MDA-MB-435 melanoma = system: MDA-MB-435 melanoma
SW-620 colon = system: SW-620 colon
MCF7 breast = system: MCF7 breast
HCT-116 colon = system: HCT-116 colon
HCC-2998 colon = system: HCC-2998 colon
KM12 colon = system: KM12 colon

SMILES	growth (T-47D breast)	growth (BT-549 breast)	growth (MDA-MB-435 melanoma)	growth (SW-620 colon)	growth (MCF7 breast)	growth (HCT-116 colon)	growth (HCC-2998 colon)	growth (KM12 colon)
Cc1ccc(C(=O)/C(=C/c2ccc([N+](=O)[O-])cc2)SCc2ccc(Cl)cc2)cc1	65.2%	88.9%	78.1%	-52.1% (active)	12.8%	-59.9% (active)	78.6%	44.8%
Oc1ccc(C(c2ccc(O)cc2)c2ccc(Br)cn2)cc1	-38.5% (active)	-42.6% (active)	100%	102%	-20.5% (active)	19.4%	3.49% (active)	16%
COc1ccc(N2CCN(c3ccc(NC4=C(Cl)C(=O)c5ncccc5C4=O)cc3)CC2)cc1	33.2%	47.8%	-4.96% (active)	15.9%	8.91% (active)	15.9%	80.8%	63.8%
COc1ccc2[nH]c(=O)c(CN3CCN(c4nccc(-c5ccc(Cl)cc5)n4)CC3)cc2c1	73.6%	91.2%	97.9%	89.5%	83.5%	86.4%	105%	90.6%
CCN(CC)CCCC(C)Nc1cc(O)cc2cccnc12 (stereo unspecified)	110%	105%	106%	97.2%	95%	87.6%	96.4%	105%
C=C(CBr)[C@@H]1CC[C@]2(COC(C)=O)CC[C@]3(C)[C@H](CC[C@@H]4[C@@]5(C)CCCNC(C)(C)[C@@H]5CC[C@]43C)[C@@H]12	25.9%	36.2%	54.5%	31.5%	21.5%	15.3%	50.8%	41.9%
Nc1nc(Nc2ccccc2SSc2ccccc2Nc2nc(N)nc(-c3ccc(C(F)(F)F)cc3)n2)nc(-c2ccc(C(F)(F)F)cc2)n1	41.7%	75.6%	74.9%	80.4%	52.2%	51%	93.1%	44.8%
COc1cc2c(-c3cc4c(cc3CNCCc3ccc5c(c3)OCO5)OCO4)cccc2c(OC)c1O	67.3%	91.3%	96.9%	85.4%	76.8%	60.7%	42.7%	96.5%
CC1(C)NCCC[C@]2(C)[C@H]3CC(=O)[C@H]4[C@@H]5C[C@](C)(CO)CC[C@]5(C)CC[C@@]4(C)[C@]3(C)CC[C@@H]12	87.5%	103%	92.2%	98.6%	87.3%	84.1%	100%	95.4%
CCCCOc1ccc(/C=N/Nc2cc(C)nc3ccc(Br)cc23)cc1	82.5%	99%	-4.43% (active)	-70.5% (active)	-52.1% (active)	-69.6% (active)	-53.9% (active)	-4.11% (active)
COc1c(Cl)c2c(c(OC)c1OC)-c1ccc(SC)c(=O)cc1[C@@H](NC(=O)OCC(F)(F)F)CC2	43.1%	5.25% (active)	-36.9% (active)	21.9%	14.8%	1.82% (active)	21.6%	10.4%
CC/C(=C\c1ccc(OC)cc1)C(=O)c1ccc(OC)cc1	85.8%	135%	73.1%	94.2%	107%	90.8%	93.5%	96.3%
O=S(=O)(NCCNc1nccc(-c2c(-c3cccc(O)c3)nc3occn23)n1)c1ccccc1	74%	96%	28.5%	103%	49.4%	53.8%	113%	83.3%
COC(=O)C(OC(C)=O)C(OC(C)=O)c1ccc(OC)c(OC)c1 (stereo unspecified)	75.4%	104%	106%	118%	85.4%	81.8%	108%	102%
N#CC(C#N)=Cc1cc2ccccc2nc1Oc1ccc(C(F)(F)F)cc1	90.6%	96.2%	97%	74.5%	56.9%	89.8%	106%	88.5%
Cc1ccc(C(=O)/C(=C\c2ccc([N+](=O)[O-])cc2)S(=O)Cc2ccc(F)cc2)cc1 (stereo unspecified)	-26.6% (active)	-0.818% (active)	45.5%	-27.7% (active)	7.88% (active)	-70.7% (active)	22.8%	19.4%
COC(=O)C1=C(C(=O)ON)[C@@H]2C=C[C@@]1([C@@H](Cc1ccccc1)Nc1ccccc1)O2	-35.9% (active)	118%	101%	-71.2% (active)	90.8%	-77.7% (active)	93.6%	96.5%
COc1ccc2c(c1)C(=O)CC(c1ccccc1OC)O2 (stereo unspecified)	91.1%	96.5%	100%	103%	83.8%	103%	105%	102%
CCCCNC(=O)Oc1ccc(/C(=C(\C)c2ccccc2)c2ccc(OCCN3CCCCC3)cc2)cc1	31.6%	62%	67.8%	60.8%	22.5%	42.8%	79%	52.1%
O=C(C1CCC1)N1N=C(c2ccc(-n3ccc(C(F)(F)F)n3)cc2)CC1c1ccc[nH]1 (stereo unspecified)	78%	119%	99.7%	103%	91.9%	94.4%	113%	89.7%
O=C(CCN1CCCC1)Nc1ccc2c(NCc3ccccc3)c3ccccc3nc2c1	-5.83% (active)	16.8%	-5.11% (active)	-20.4% (active)	-5.67% (active)	-15.5% (active)	-37.4% (active)	-2.03% (active)
C#Cc1cccc(NC(=O)c2cccc(NC(=O)CCl)c2)c1	25% [8.25 µM]	-43.5% [8.25 µM] (active)	-13.2% [8.25 µM] (active)	-74.2% [8.25 µM] (active)	3.07% [8.25 µM] (active)	-20.3% [8.25 µM] (active)	74.3% [8.25 µM]	16.8% [8.25 µM]
O=C1/C=C/[C@@H](O)[C@@H]2C[C@@H](O)C[C@H]2/C=C/CCC[C@H](CCc2ccc3ncccc3c2)O1	0.682% (active)	7.66% (active)	5.74% (active)	-14.2% (active)	2.74% (active)	-53.6% (active)	12.9%	-40.3% (active)
Cc1ccc(/C=C(/C#N)n2nnc3cccc(F)c32)cc1	21.9%	27.1%	-89.5% (active)	1.87% (active)	13.5%	2.07% (active)	-32.1% (active)	-17.6% (active)
CC[C@]12C=CCN3CC[C@@]4(c5cc(NC(=O)CCC(=O)O[C@H]6CC[C@H]7[C@@H]8CCC9=CC(=O)CC[C@@H]9[C@H]8CC[C@]67C)c(OC)cc5N(C)[C@H]4[C@@](O)(C(=O)OC)[C@@H]1OC(C)=O)[C@@H]32	53%	77.6%	20.7%	86.9%	80%	62.5%	91.9%	73.1%
CCN(CC)c1ccc(/C=N/NC(=O)CSc2nc3ccccc3c(=O)n2Cc2ccc(S(N)(=O)=O)cc2)c(O)c1	6.32% (active)	33.6%	13.8%	21.4%	13.3%	21.5%	20.3%	15.2%
COc1cc(OC)cc(C(=O)C[n+]2cccc3cc[nH]c32)c1	100%	102%	99%	99.8%	94.2%	97.6%	107%	101%
